Many of the other results were omitted from the sample, so hits are more common in it than they were.
HT1080NT lethal: kills 2HG-producing HT-1080-NT fibrosarcoma cells | HT-1080-NT fibrosarcoma viability, CellTiter-Glo ATP luminescence, 48 h | Potency, µM (top dose mostly 46.1 µM), actives largely listed as cytotoxic | 360,000 tested, 1.6% active | AID 686970;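 note: NT is the 2HG producing partner of a matched IDH1 knockdown line; nearly all actives have a fitted effect of over 55% in size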
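A 48-hour cytotoxicity screen used HT-1080-NT cells plated 2 hours before compound delivery. ATP-based CellTiter-Glo luminescence measured viability, normalized to DMSO and no-cell controls.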
HT1080 IDH1KD tx: toxicity to HT-1080 IDH1 knockdown cells (counter line); HT-1080 IDH1 knockdown viability, ATP luminescence, 48 h; Potency, µM (highest dose often 46.1 µM), most hits filed as cytotoxic; 360,000 tested, 2% active
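Viability of IDH1-knockdown HT-1080 fibrosarcoma cells was assessed by CellTiter-Glo after 48 h at 37 °C with titrated compound; concentration-effect curves were classified by fit quality and response size.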
12-LOX inh: ALOX12 (human) lipoxygenase inhibition; P18054; purified 12hLO, xylenol orange hydroperoxide absorbance; Potency, µM (series often up to 108 µM), usual class: inhibitors; 580,000 tested, 1.1% active; AID 1671190
Target sequence (P18054 whole entry, looked up): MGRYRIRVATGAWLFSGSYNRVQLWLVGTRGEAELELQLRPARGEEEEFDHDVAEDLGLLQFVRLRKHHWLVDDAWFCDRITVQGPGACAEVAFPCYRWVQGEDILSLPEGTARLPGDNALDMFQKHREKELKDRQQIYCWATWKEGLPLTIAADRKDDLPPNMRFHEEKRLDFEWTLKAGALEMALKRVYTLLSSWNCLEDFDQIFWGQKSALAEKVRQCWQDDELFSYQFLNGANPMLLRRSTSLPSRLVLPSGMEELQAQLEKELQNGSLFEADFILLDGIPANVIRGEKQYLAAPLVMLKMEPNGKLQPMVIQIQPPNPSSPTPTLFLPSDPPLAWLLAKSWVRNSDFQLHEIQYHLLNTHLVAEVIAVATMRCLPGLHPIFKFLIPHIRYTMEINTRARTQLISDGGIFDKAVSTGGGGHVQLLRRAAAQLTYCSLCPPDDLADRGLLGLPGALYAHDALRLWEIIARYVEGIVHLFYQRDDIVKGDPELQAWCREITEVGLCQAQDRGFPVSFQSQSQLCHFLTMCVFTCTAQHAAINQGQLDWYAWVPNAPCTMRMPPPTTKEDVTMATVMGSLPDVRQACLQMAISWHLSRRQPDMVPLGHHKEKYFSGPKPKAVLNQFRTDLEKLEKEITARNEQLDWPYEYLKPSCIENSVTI
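Purified human 12hLO (150 nM final) in 25 mM Hepes, 0.01% Triton X-100, pH 7.0 was preincubated 15 min at room temperature with compound. Then 40 uM arachidonic acid was added, 30 min. Hydroperoxide was read by Fe-XO absorbance ratio 573/405 nm.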
TDP1 cell CPT: DT40-hTDP1 cell growth loss with CPT. chicken DT40 Tdp1-/-;hTDP1 cells + 20 nM CPT, ATP luminescence, 48 h. Potency, µM (doses to about 46.2 µM), actives largely listed as inhibitors. 420,000 tested, 12% active; note: nearly all actives have a fitted effect of over 55% in size
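Chicken DT40 Tdp1-/- cells stably complemented with human TDP1 were seeded at 400 cells/well in medium containing 20 nM camptothecin, exposed to pin-transferred compounds, and grown at 37 °C for at least 48 hr. Viability was read as ATP luminescence.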
IL-1B inflam inh: blocks inflammasome-driven IL-1 beta release; 360,000 tested, 4.7% active; AID 743279; activity change, % at 57.5 µM; THP-1 LPS/ATP IL-1B secretion, AlphaLISA, 16 h; active compounds read low; in the data active = activity change below about -50%; inconclusive = mostly about -30% to -49%
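THP-1 cells pretreated 1 hr with compounds (up to 57.5 uM final), then stimulated with LPS (250 ng/mL final) plus ATP (1.25 mM final); secreted IL-1B measured by AlphaLISA after 16 hr, decreased signal indicating inhibition.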
TDP1 cell noCPT: qHTS for Inhibitors of human tyrosyl-DNA phosphodiesterase 1 (TDP1): qHTS in cells in absence of CPT. DT40 Tdp1-/- hTDP1 cells, no CPT, ATP luminescence, 48 h. Potency, µM (series often up to 46.2 µM), hits mostly inhibitors. 420,000 tested, 15% active. AID 686978, 2013; note: nearly all actives have a fitted effect of over 55% in size
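Seeded 400 DT40-hTDP1 cells/well (vehicle DMSO, no 20 nM CPT); pinned compounds; ≥48 hr at 37 °C; CellTiter-Glo luminescence as viability measure.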
A number is an active result; [ ] = remark or other dose. Unless noted, calls come from the whole dose curve; as a rule, active = well fitted curve in the direction sought with a large enough effect; inconclusive = small, poorly fitted or top-dose-only effect, or another doubt; inactive = no such curve, though single readings can be large; an effect the other way counts as inactive or inconclusive.

Results for COc1ccc(-n2c(-c3cc(-c4ccccc4)sc3N)n[nH]c2=S)cc1 ?
HT1080NT lethal: 16.4µM; HT1080 IDH1KD tx: inconclusive; 12-LOX inh: inactive; TDP1 cell CPT: inconclusive; IL-1B inflam inh: inactive; TDP1 cell noCPT: 16.4µM

What do the screens show for `COc1ccc(/C=N/Nc2cc(C)nc3c(C)cccc23)cc1`?
HT1080NT lethal: inconclusive; HT1080 IDH1KD tx: inconclusive; 12-LOX inh: inconclusive; TDP1 cell CPT: inconclusive; IL-1B inflam inh: inconclusive; TDP1 cell noCPT: 20.6µM

What do the screens show for `COc1ccc(NC(=O)C2CCC(CNS(=O)(=O)c3ccc(Br)s3)CC2)cc1OC` (stereo unspecified)?
12-LOX inh: inconclusive; TDP1 cell CPT: inactive; TDP1 cell noCPT: inactive

What do the screens show for `O=C(N[C@@H]1CN(C(=O)Nc2ccccc2)CCC[C@H]1O)c1ccc(O)cc1`?
12-LOX inh: inactive

What do the screens show for `COc1ccc(Nc2nc(-c3cccc([N+](=O)[O-])c3)nc3ccccc23)cc1`?
HT1080NT lethal: inconclusive; HT1080 IDH1KD tx: inconclusive; 12-LOX inh: inactive; TDP1 cell CPT: inconclusive; IL-1B inflam inh: inactive; TDP1 cell noCPT: 15µM

How did Cn1ncn2c(=O)c3c(nc12)-c1ccccc1CC31CCCC1 do in these assays?
HT1080NT lethal: inactive; HT1080 IDH1KD tx: inactive; 12-LOX inh: inactive; TDP1 cell CPT: inconclusive; IL-1B inflam inh: inactive; TDP1 cell noCPT: inconclusive

Results for C/C(=N/NC(=O)c1cccs1)c1ccccc1 ?
12-LOX inh: inactive

How did CCOC(=O)Cc1csc(NC(=O)NC2(C(F)(F)F)Oc3cc(Cl)c(Cl)cc3O2)n1 do in these assays?
HT1080NT lethal: inconclusive; HT1080 IDH1KD tx: inactive; 12-LOX inh: 0.631µM; TDP1 cell CPT: 23.1µM; IL-1B inflam inh: inactive; TDP1 cell noCPT: inconclusive

Results for CCOC(=O)C1CCCN(S(=O)(=O)c2ccc(S(N)(=O)=O)cc2)C1 (stereo unspecified) ?
HT1080NT lethal: inactive; HT1080 IDH1KD tx: inactive; 12-LOX inh: inactive; TDP1 cell CPT: inactive; IL-1B inflam inh: inactive; TDP1 cell noCPT: inconclusive

How did COc1cccc(C2C(C(=O)Nc3ccc(Cl)cc3)=C(C)Nc3nc4ccccc4n32)c1OC (stereo unspecified) do in these assays?
12-LOX inh: inactive; TDP1 cell CPT: 21µM; TDP1 cell noCPT: inconclusive

What do the screens show for `Cc1cc(Cl)ccc1OCCCc1n[nH]c(=S)n1Cc1ccco1`?
12-LOX inh: 17.8µM

Results for CNC1CCOc2ccccc21 (stereo unspecified) ?
12-LOX inh: inactive[12.5 µM]

What do the screens show for `CN1CCN(C(=O)CSc2nc3ccccc3o2)CC1`?
12-LOX inh: inactive

What do the screens show for `Cc1cc(=O)oc2cc(OCC(=O)NCCC3CCN(Cc4ccccc4)CC3)ccc12`?
12-LOX inh: inactive

How did Clc1ccc(Cn2c(CN3CCCC3)nc3ccccc32)cc1 do in these assays?
12-LOX inh: inactive[22.9 µM]; TDP1 cell CPT: inconclusive; TDP1 cell noCPT: 7.2µM

How did O=C1Nc2ccccc2CC12CCN(Cc1ccc(C(F)(F)F)cc1)CC2 do in these assays?
12-LOX inh: inactive

Results for CC(=O)Nc1cccc(NC(=O)C2(Cc3nc4ccccc4s3)CCCC2)c1 ?
12-LOX inh: inactive

What do the screens show for `CCOC(=O)c1ccc(NC(=O)CCS(=O)(=O)c2cc(-c3cc(C)no3)ccc2OC)cc1`?
12-LOX inh: inactive

How did CCN1C(=NCC2CC2)N[C@@H](c2cccc(C(F)(F)F)c2)C(C(=O)OC)=C1C do in these assays?
HT1080NT lethal: inactive; HT1080 IDH1KD tx: inactive; TDP1 cell CPT: inconclusive; TDP1 cell noCPT: 10µM

How did O=[N+]([O-])c1ccc(Cl)c(C[n+]2cccc3ccccc32)c1 do in these assays?
HT1080NT lethal: inactive; HT1080 IDH1KD tx: inactive; 12-LOX inh: inactive; TDP1 cell CPT: 21µM; IL-1B inflam inh: inactive; TDP1 cell noCPT: 18µM

What do the screens show for `CSc1nc2ccc(Cl)cc2[nH]1`?
HT1080NT lethal: inactive; HT1080 IDH1KD tx: inactive; 12-LOX inh: inactive; TDP1 cell CPT: inconclusive; IL-1B inflam inh: inactive; TDP1 cell noCPT: inconclusive

What do the screens show for `CC(C)Cc1nc2cccnc2n1C1CCN(S(=O)(=O)c2ccc(Br)s2)CC1`?
12-LOX inh: inactive

What do the screens show for `COc1cccc(CNC(=O)c2cccc(S(=O)(=O)N3CCN(C)CC3)c2)c1`?
HT1080NT lethal: inactive; HT1080 IDH1KD tx: inactive; 12-LOX inh: 40µM; TDP1 cell CPT: inactive; IL-1B inflam inh: inactive; TDP1 cell noCPT: inactive

What do the screens show for `Cc1[nH]c2ccccc2c1C(C#N)(C#N)C1C(=O)c2ccccc2C1=O`?
HT1080NT lethal: 18.4µM; HT1080 IDH1KD tx: 25.9µM; 12-LOX inh: inconclusive; TDP1 cell CPT: 2.06µM; IL-1B inflam inh: inactive; TDP1 cell noCPT: 2.06µM

Results for O=C(NCCn1ccn2nc(-c3ccc(F)cc3)cc2c1=O)c1ccc2c(c1)OCO2 ?
12-LOX inh: inactive

What do the screens show for `O=C(Nc1ccc(Br)cc1)c1cccn1-c1ncc(C(F)(F)F)cc1Cl`?
HT1080NT lethal: inconclusive; HT1080 IDH1KD tx: 11.2µM; 12-LOX inh: inconclusive; TDP1 cell CPT: 15.8µM; IL-1B inflam inh: inactive; TDP1 cell noCPT: inconclusive

What do the screens show for `CC(C)N1CCCC(CNC(=O)CCc2ncc(-c3ccccc3)o2)C1` (stereo unspecified)?
12-LOX inh: inactive

How did CCCCn1c(SCC(N)=O)nc2c(sc3ccccc32)c1=O do in these assays?
HT1080NT lethal: 22.4µM; HT1080 IDH1KD tx: inactive; 12-LOX inh: inactive; TDP1 cell CPT: inconclusive; IL-1B inflam inh: inactive; TDP1 cell noCPT: inconclusive

What do the screens show for `Cc1ccc(CNC2CC2)cc1`?
12-LOX inh: inactive

Results for Cc1cnc(NC(=O)c2cc(S(=O)(=O)N(C)C)ccc2N2CCCC2)s1 ?
HT1080NT lethal: inactive; HT1080 IDH1KD tx: inactive; 12-LOX inh: inactive; TDP1 cell CPT: inconclusive; IL-1B inflam inh: -63.7; TDP1 cell noCPT: inconclusive

Compound activity: PubChem, National Center for Advancing Translational Sciences (NCATS)
